Measurements reported in PubChem BioAssay (EPA / NIEHS).
A structure can be active in one record and inactive in another. Active and inactive are the calls of the source. Rule for the calls: active = hit-call score of the fitted dose curve at least 0.9, where 1 is the maximum; inactive = score below 0.9.

target: Hepatocyte nuclear factor 6 (Homo sapiens) (UniProt Q9UBC0); assay: ATG_HNF6_CIS: Attagene CIS-FACTORIAL HepG2 Assay for human Hepatocyte Nuclear Factor 6 (HNF6) (AID 2282952); details: HepG2 Attagene cis-factorial HNF6 reporter transcription; actives raise or lower the signal
Sequence (Q9UBC0 whole entry, looked up): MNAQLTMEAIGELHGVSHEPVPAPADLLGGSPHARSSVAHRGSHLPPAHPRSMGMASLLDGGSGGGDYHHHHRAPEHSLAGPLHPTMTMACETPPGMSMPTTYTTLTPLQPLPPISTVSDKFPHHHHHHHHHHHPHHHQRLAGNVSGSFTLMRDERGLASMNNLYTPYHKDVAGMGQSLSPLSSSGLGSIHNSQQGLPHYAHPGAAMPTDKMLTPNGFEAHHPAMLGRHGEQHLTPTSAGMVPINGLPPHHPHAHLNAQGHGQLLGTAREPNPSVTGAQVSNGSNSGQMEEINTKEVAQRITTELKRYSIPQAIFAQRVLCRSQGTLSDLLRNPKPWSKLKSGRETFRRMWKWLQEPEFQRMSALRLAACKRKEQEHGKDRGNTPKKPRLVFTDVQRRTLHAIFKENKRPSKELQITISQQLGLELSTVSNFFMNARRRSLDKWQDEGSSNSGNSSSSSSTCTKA
Protocol: ATG_CIS is a cell-based, multiplexed-readout assay that uses HepG2, a human liver cell line, with measurements taken at 24 hours after chemical dosing in a 24-well plate.ATG_HNF6_CIS is one of 52 assay component(s) measured or calculated from the ATG_CIS assay. It is designed to make measurements of mRNA induction, a form of inducible reporter, as detected with fluorescence intensity signals by Reverse transcription polymerase chain reaction (RT-PCR) and Capillary electrophoresis technology.Data from the assay component ATG_HNF6_CIS was analyzed into 1 assay endpoint. This assay endpoint, ATG_HNF6_CIS, was analyzed with bidirectional fitting relative to DMSO as the negative control and baseline of activity. Using a type of inducible reporter, measures of mRNA for gain or loss-of-signal activity can be used to understand the reporter gene at the transcription factor-level as they relate to the gene ONECUT1. Furthermore, this assay endpoint can be referred to as a primary readout, because this assay has produced multiple assay endpoints where this one serves a reporter gene function. To generalize the intended target to other relatable targets, this assay endpoint is annotated to the dna binding intended target family, where the subfamily is homeobox protein.
Human liver HepG2 cells are transiently transfected with multiple reporter transcription units (MRTUs) in 6-well plates using FuGene 6 reagent (Roche; 3 ml FuGene/1 mg DNA). The MRTU constructs are regulated by a cis-regulating element (promoter). […] A major difference between the CIS and TRANS system is that in CIS activities of endogenous TFs are measured, whereas the TRANS assay evaluates changes in activities of exogenous, chimeric NR-Gal4 proteins. […] At the end of 24 hour incubation, total RNA was isolated using TriZol reagent (Invitrogen). The isolated RNA is then reverse-transcribed using oligo(dT) primer and Mo-MLV reverse transcriptase (Invitrogen) with DNAse I (Ambion) treatment for 30 min. The one-tenth of the produced cDNA was amplified by PCR using Taq DNA polymerase (Invitrogen) and two reporter sequence-specific primers. The PCR products were fluorescently labeled by primer extension with 6-arboxyfluorescein (6-FAM) 5'-labeled reporter sequence-specific primer (2 min at 95 C, 20 s at 68 C and 10 min at 72 C) and these products were digested with 5U of HpaI (New England Biolabs) for 2h at 37 C. The fragments were purified using Qiaquick PCR columns (Qiagen), analyzed on an ABI 3130xL genetic analyzer (Applied Biosystems) with peak positions identified by using a set of X-rhodamine (ROX)-labeled MapMarker1000 molecular weight standards (BioVentures). The raw capillary electrophoresis data was processed using Attagraph software (Attagene).

| Structure (SMILES) | outcome | AC50 |
| --- | --- | --- |
| Cc1cc(C2CC2)nc(Nc2ccccc2)n1 | inactive | – |
| C#CC(C)(C)NC(=O)c1cc(Cl)cc(Cl)c1 | inactive | – |
| O=C(O)c1cc(Oc2ccc(C(F)(F)F)cc2Cl)ccc1[N+](=O)[O-] | inactive | – |
| CCOP(=S)(Oc1cnc(C(C)(C)C)nc1)OC(C)C (stereo not given) | inactive | – |
| CC(C)=CC1C(C(=O)OCN2C(=O)C3=C(CCCC3)C2=O)C1(C)C (stereo not given) | inactive | – |
| O=c1ccc(=O)[nH][nH]1 | inactive | – |
| CC(=NC#N)N(C)Cc1ccc(Cl)nc1 | inactive | – |
| FC(F)C(F)(F)OCC(Cn1cncn1)c1ccc(Cl)cc1Cl (stereo not given) | inactive | – |
| CCc1cnc(C2=NC(C)(C(C)C)C(=O)N2)c(C(=O)O)c1 (stereo not given) | inactive | – |
| Nc1c(Cl)cc([N+](=O)[O-])cc1Cl | inactive | – |
| CCOP(=S)(OCC)OC(Cl)C(Cl)(Cl)Cl (stereo not given) | inactive | – |
| CC(C1CC1)C(O)(Cn1cncn1)c1ccc(Cl)cc1 (stereo not given) | inactive | – |
| COc1cccc(C(=O)NN(C(=O)c2cc(C)cc(C)c2)C(C)(C)C)c1C | inactive | – |
| CSC1=N[C@@](C)(c2ccccc2)C(=O)N1Nc1ccccc1 | inactive | – |
| CCOP(=S)(OCC)Oc1ccc([N+](=O)[O-])cc1 | inactive | – |
| CC1=NNC(=O)N(/N=C/c2cccnc2)C1 | inactive | – |
| CNc1cnn(-c2cccc(C(F)(F)F)c2)c(=O)c1Cl | inactive | – |
| CN(C)NC(=O)CCC(=O)O | inactive | – |
| COP(=O)(OC)OC(Br)C(Cl)(Cl)Br (stereo not given) | inactive | – |
| CC[C@H](C)[C@H]1O[C@]2(C=C[C@@H]1C)C[C@@H]1C[C@@H](C/C=C(\C)[C@@H](O[C@H]3C[C@H](OC)[C@@H](O[C@H]4C[C@H](OC)[C@@H](NC)[C@H](C)O4)[C@H](C)O3)[C@@H](C)/C=C/C=C3\CO[C@@H]4[C@H](O)C(C)=C[C@@H](C(=O)O1)[C@]34O)O2 | inactive | – |

| Structure (SMILES) | outcome | AC50 |
| --- | --- | --- |
| CCOC(=O)COc1cc(-c2nn(C)c(OC(F)F)c2Cl)c(F)cc1Cl | inactive | – |
| CN1COCN(Cc2cnc(Cl)s2)C1=N[N+](=O)[O-] | inactive | – |
| O=[N+]([O-])c1cc(C(F)(F)F)c(Cl)c([N+](=O)[O-])c1Nc1ncc(C(F)(F)F)cc1Cl | inactive | 17.1 µM (active) |
| CSc1nnc(C(C)(C)C)c(=O)n1N | inactive | – |
| CCOC(=O)CC(SP(=O)(OC)OC)C(=O)OCC (stereo not given) | inactive | – |
| CCOP(=S)(OCC)Oc1ccc2c(C)c(Cl)c(=O)oc2c1 | inactive | – |
| CCCSP(=O)(OCC)Oc1ccc(Br)cc1Cl (stereo not given) | inactive | – |
| CNC(=O)Oc1cccc2c1OC(C)(C)O2 | inactive | – |
| CCCCOC(=O)[C@@H](C)Oc1ccc(Oc2ccc(C#N)cc2F)cc1 | inactive | – |
| CCC(=O)Nc1ccc(Cl)c(Cl)c1 | inactive | – |
| COP(=O)(NC(C)=O)SC (stereo not given) | inactive | – |
| N#CSCSC#N | inactive | – |
| COc1cc(OC)nc(Sc2cccc(Cl)c2C(=O)O)n1 | inactive | – |
| CCOP(=S)(OCC)Oc1cc(C)nc(C(C)C)n1 | inactive | – |
| CCCCSP(=O)(SCCCC)SCCCC | inactive | – |
| S=C1NCCN1 | inactive | – |
| CC(Oc1cccc(Cl)c1)C(=O)O (stereo not given) | inactive | – |
| C#CCC1=C(C)C(OC(=O)C2C(C=C(C)C)C2(C)C)CC1=O (stereo not given) | – | 50 µM (active) |
| C[Si](Cn1cncn1)(c1ccc(F)cc1)c1ccc(F)cc1 | inactive | – |
